Screening results from PubChem BioAssay.
Not all results are given here.
aSyn UTR act – Activators via SNCA 5'UTR binding, MLPCN; AID 1814, 2009; hit rate 7.1% among 300,000; activity score, % (tested at 7.5 µM), hits read low; alpha-synuclein 5'UTR reporter, activators screen; in the data active means activity score below about -60%
An asterisk follows results filed as active.

SMILES	aSyn UTR act
COc1cc(OC)cc(-c2nc(-c3ccccc3)no2)c1	-139.7*
CCc1nnc(NC(=S)Nc2ccccc2)s1	-123.5*
S=C(Nc1ccccc1)N1CCCCCCC1	-88.2*
COc1ccc(CC(=O)NCc2ccc(-n3cccc3)cc2)cc1OC	63.9
O=C(/C=C/c1ccccc1)C1=C(O)C(=O)N(CCO)C1c1ccccc1[N+](=O)[O-] (stereo not given)	-62.5*
Cc1cc2cc(C=C(C#N)C#N)c(Cl)nc2cc1C	-74.8*
Cc1ccc(NC(=O)COc2ccccc2C(=O)Nc2ccccc2)cc1Cl	-82.0*
O=C(O)c1ccc(COc2ccc(CO)cc2Cl)cc1	-92.4*
Cc1ccccc1C(=O)NC1CCCCCCC1	-147.7*
Cc1ccc(N2Cc3ccccc3C2=S)cc1	-154.0*
Cc1ccccc1OCCCCn1cnc2ccccc21	-83.4*
O=C(Nc1nnc(C(F)(F)F)s1)C1COc2ccccc2O1 (stereo not given)	-69.1*
CCCOC(=O)c1ccc(NC(=O)C2CCCO2)cc1 (stereo not given)	-110.4*
O=C(COc1ccc2c(c1)OCO2)Nc1ccccc1C(F)(F)F	-114.2*
CCC(CC)NC(=O)/C=C/c1ccccc1Cl	-100.0*
COc1cccc(-c2nc3ccc(C(=O)NC(C)Cc4cccnc4)cc3o2)c1 (stereo not given)	-129.7*
Cc1occc1-c1nnc(SCC(=O)Nc2ccccn2)o1	-114.9*
Cc1ccc(-n2nc(C)c3c2OC(N)=C(C#N)C3c2ccc(F)cc2)cc1 (stereo not given)	-74.8*
COc1ccccc1-c1cnn2c(NC3CCCC3)cc(C)nc12	-181.9*
Clc1ccc(-n2nnc(-c3cccnc3Cl)n2)cn1	-130.1*
COc1ccc2cc(CN(CC3CCCO3)S(=O)(=O)c3ccc(C(C)=O)cc3)c(=O)[nH]c2c1 (stereo not given)	-77.9*
O=[N+]([O-])c1ccc(O)c(/C=N/Nc2ccc(Cl)nn2)c1	100.1
N#C/C(=C/c1ccc(N2CCOCC2)o1)C(=O)Nc1ccccc1	-152.5*
COc1ccc(NC(=O)/C(C#N)=C\c2cc(C)n(-c3ccc4c(c3)OCO4)c2C)cc1	-107.0*
CC(=O)Nc1ccc(N/C=C/C(=O)c2ccc(Br)cc2)cc1	-94.7*
SMILES	aSyn UTR act
CCC1CCCCN1CCCNC(=O)c1ccc2nc(N3CCC(C)CC3)sc2c1 (stereo not given)	-291.8*
Clc1cccc(OCc2nnc(-c3ccccc3Br)o2)c1	-67.9*
CCCc1cc(C(=O)Nc2cc(Cl)ccc2O)no1	-162.3*
CC(O)CNc1ncnc2cc(-c3ccc(F)cc3)sc12 (stereo not given)	-61.9*
Cc1ccc(CC2CC(=O)N(Cc3ccco3)C2=O)cc1 (stereo not given)	-128.5*
CCCCCCOc1ccc(OCC(O)CN2C(=O)NC(C)(C)C2=O)cc1 (stereo not given)	-128.2*
O=c1cc(-c2ccc(O)cc2)oc2ccc(O)cc12	-151.3*
C=CCNC(=O)c1sc(-c2ccccc2)nc1C	-67.0*
COc1ccc(/C=N/Nc2nc3ccccc3[nH]2)c(OC)c1OC	-108.5*
Cc1ccnc(NC(=O)Nc2ccc(F)cc2)c1	-85.9*
CCC(=O)Nc1nc(C)c(-c2csc(Nc3ccccn3)n2)s1	-122.0*
N#Cc1c(NC(=O)c2ccco2)sc2c1CCC2	-132.8*
CC(=O)c1sc2c(c1OC(=O)c1ccc(Cl)cc1Cl)c(=O)n(-c1ccccc1)c(=S)n2-c1ccccc1	100.6
O=C(NC(C(=O)c1ccccc1)N1CCOCC1)c1ccccc1 (stereo not given)	-66.7*
N/C(=N\OC(=O)Cc1cccs1)c1ccccc1	-213.9*
CCOC(=O)N/N=C/C=C/c1ccccc1[N+](=O)[O-]	-75.5*
Cc1nnc(N/N=C/c2cccc(OCc3ccc(Cl)c(Cl)c3)c2)n1N	-82.6*
Cc1ccc(C(=O)c2cc3ccccc3o2)cc1	-169.8*
COc1ccc(C(=O)Nc2ccc3nc(C)c(C)nc3c2)cc1	-86.9*
O=C(COC(=O)c1ccccc1Cl)Nc1nccs1	-91.5*
COCCNC(=O)c1cc2oc3ccccc3c2n1C	-98.5*
O=C(NC1CCCC1)c1cc(-c2ccc(Cl)cc2Cl)on1	-121.7*
Cc1ccc(-c2cc(-c3ccc(F)cc3)n[nH]2)c(O)c1	-86.2*
CC(C)NC(=O)c1ccc(COc2ccc(C(C)(C)C)cc2)o1	-135.7*
O=C(c1cccs1)N(CCN1CCCCC1)CC1CCCN(C2CCCC2)C1 (stereo not given)	-113.3*
SMILES	aSyn UTR act
Clc1ccc(-c2ccc(SCc3ccccn3)nn2)cc1	-140.9*
O=C(N/N=C/c1cccs1)c1cc(-c2ccncc2)nc2ccccc12	61.9
O=C(Nc1ccc(Cl)cc1)N1CC=CCC1	-133.8*
CCCSc1nnc(-c2ccccc2N)c(=O)[nH]1	-70.5*
Cc1cnc(C(=O)Nc2ccc(N3CCN(C(=O)OC(C)(C)C)CC3)cc2)cn1	-88.5*
CN1CCC(=NNC(=O)C(=O)Nc2ccc(F)cc2)CC1	-92.5*
COc1ccc(C(=O)/C(=C/c2cccs2)c2nc3ccccc3o2)cc1	-135.8*
COc1ccc2oc(=O)c(-c3nc4ccccc4o3)cc2c1	-184.3*
CC(=O)Cc1nsc(Nc2ccc(C)cc2)n1	-92.6*
Cc1nn(C)c(=O)n1-c1ccc(OCc2ccccc2)cc1	-103.8*
CNc1cnn(-c2ccc(C)cc2)c(=O)c1Cl	-86.2*
COc1ccc2cc(-c3cc(C(=O)O)c4ccccc4n3)ccc2c1	77.7
O=C(Nc1ccn(Cc2ccc(Cl)cc2)n1)c1ccccc1	-148.9*
O=C(CN1CC(=O)Oc2ccccc21)OCC(=O)c1ccccc1	-100.1*
CCN1CCN(c2cc(C)c3cc(NC(=S)N4CCCCC4)ccc3n2)CC1	-85.3*
CCOC(=O)N1CCC(NC(=O)c2oc3c(F)cccc3c2C)CC1	-62.4*
COc1ccc(C(=O)O/N=C(\N)c2ccccn2)cc1	60.6
COCCCNc1nc(N)c([N+](=O)[O-])c(Nc2cc(OC)ccc2OC)n1	55.3
COc1ccc(C2C(C(=O)Nc3cc(OC)c(OC)c(OC)c3)c3ccccc3C(=O)N2C)cc1 (stereo not given)	97.9
COc1cccc2c1C(=O)c1ccc3ccccc3c1C2=O	-141.2*
COc1ccc2nc(NCc3ccccc3)[nH]c2c1	-80.0*
CC(C)n1nnnc1SCC(=O)c1ccc2c(c1)OCCO2	-145.0*
CCOC(=O)c1csc(NC(=O)c2cc3ccccc3o2)n1	-125.2*
Cc1cccc(N(O)C(=O)Nc2cccc(Cl)c2)c1	-109.4*
Cc1ccsc1C(=O)OCC(=O)Nc1sccc1C(N)=O	-130.4*
SMILES	aSyn UTR act
O=C(/C=C/c1ccccc1[N+](=O)[O-])c1ccccc1Br	-78.5*
CCc1ccc(N=C2N=C(N)c3ccccc32)cc1	-98.4*
Cc1nnc(NC(=O)c2cc3ccccc3o2)s1	-81.5*
COCCn1c(C(F)(F)F)ccc(NC(=O)c2ccccc2)c1=O	-96.5*
O=C(CCl)c1ccc2c(c1)CCN2C(=O)C1CC1	-94.3*
COc1ccc(NC2=C(NCCO)C(=O)c3ccccc3C2=O)cc1	-91.5*
c1ccc2nc(-c3ccncc3)ccc2c1	-96.2*
CC1CC(C)CN(CCCNC(=O)c2ccc3nc(N4CCOCC4)sc3c2)C1 (stereo not given)	-113.2*
OCCNc1c2ccccc2nc2c(F)c(F)c(F)c(F)c12	-83.6*
CC(=O)c1c(C)[nH]c(C(=O)OCc2ccc(Br)cc2)c1C	-74.4*
COCCn1c(C)cc(C2=NNC(=Nc3ccccc3)SC2)c1C	-79.3*
COc1ccccc1C(=O)Nc1ccc(NC(=O)c2ccco2)cn1	-80.5*
CCNC(=S)NNC(=O)c1csc(C(C)C)c1	-75.5*
COc1ccc(OCc2cc(C(=O)NCc3cccc(C)n3)no2)c(Cl)c1	-64.9*
Cc1ccc(/C=N/N2CCN(c3ccccn3)CC2)o1	-80.4*
CCOc1cccc(-c2cc(C(=O)NN)[nH]n2)c1	-63.6*
